Reference: ChEMBL document CHEMBL1201862, “PubChem BioAssay data set” (2004)
Among all 400,000 compounds or so, about 2,100 (0.53%) were called active. Roughly 14% stayed inconclusive and do not appear here. No rule for the calls is given here. The entries come from a sample that favours actives as a whole.

The molecules below were run against Ataxin-2 (Homo sapiens) (UniProt Q99700) (assay: qHTS for Inhibitors of ATXN expression.).
Assay type: functional

Sequence of Ataxin-2 (Homo sapiens) (Q99700 whole entry): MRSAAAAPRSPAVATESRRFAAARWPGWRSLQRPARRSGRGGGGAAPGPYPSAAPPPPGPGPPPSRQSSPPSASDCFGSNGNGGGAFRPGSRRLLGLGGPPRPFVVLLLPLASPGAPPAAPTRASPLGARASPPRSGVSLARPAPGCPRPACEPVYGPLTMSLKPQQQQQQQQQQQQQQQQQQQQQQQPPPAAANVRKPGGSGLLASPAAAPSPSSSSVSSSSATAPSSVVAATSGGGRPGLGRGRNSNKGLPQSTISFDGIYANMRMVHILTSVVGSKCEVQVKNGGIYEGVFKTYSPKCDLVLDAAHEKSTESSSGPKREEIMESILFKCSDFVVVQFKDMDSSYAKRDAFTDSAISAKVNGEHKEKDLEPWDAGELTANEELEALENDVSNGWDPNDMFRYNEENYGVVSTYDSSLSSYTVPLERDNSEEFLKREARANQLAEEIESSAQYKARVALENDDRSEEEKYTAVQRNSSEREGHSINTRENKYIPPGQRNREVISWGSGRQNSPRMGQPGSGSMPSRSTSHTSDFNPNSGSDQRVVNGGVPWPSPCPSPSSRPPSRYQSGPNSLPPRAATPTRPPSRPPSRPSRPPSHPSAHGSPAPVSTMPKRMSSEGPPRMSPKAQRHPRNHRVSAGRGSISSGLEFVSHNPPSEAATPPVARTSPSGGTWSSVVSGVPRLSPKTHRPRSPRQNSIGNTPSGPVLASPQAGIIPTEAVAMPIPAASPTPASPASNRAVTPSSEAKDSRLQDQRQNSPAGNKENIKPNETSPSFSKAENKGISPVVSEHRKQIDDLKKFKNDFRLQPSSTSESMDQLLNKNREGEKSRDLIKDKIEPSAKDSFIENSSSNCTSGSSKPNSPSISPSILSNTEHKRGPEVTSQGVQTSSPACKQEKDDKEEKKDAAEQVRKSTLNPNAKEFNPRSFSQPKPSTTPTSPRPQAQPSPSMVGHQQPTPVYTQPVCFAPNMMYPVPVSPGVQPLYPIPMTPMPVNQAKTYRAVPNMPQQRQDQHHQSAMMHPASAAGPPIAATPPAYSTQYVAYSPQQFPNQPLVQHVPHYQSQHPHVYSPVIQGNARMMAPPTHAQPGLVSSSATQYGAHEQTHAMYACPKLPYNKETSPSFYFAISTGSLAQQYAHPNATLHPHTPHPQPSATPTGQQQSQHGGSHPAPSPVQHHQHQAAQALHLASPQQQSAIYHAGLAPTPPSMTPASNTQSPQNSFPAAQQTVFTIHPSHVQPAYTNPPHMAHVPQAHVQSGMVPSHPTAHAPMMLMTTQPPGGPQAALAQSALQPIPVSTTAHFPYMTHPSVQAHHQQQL

SMILES	Potency
C=C(C)COc1ccc(-c2nc(N)ncc2-c2ccc(Cl)cc2)c(O)c1	39.8 µM (active)
O=C(Nc1ccccc1)c1ncoc1-c1ccc(Cl)cc1	inactive
O=C(Cc1ccc(Cl)cc1)Nc1ccc(-c2nnc(-c3ccco3)o2)cc1	39.8 µM (active)
OC[C@@H]1[C@@H](c2ccc(F)cc2)C(c2cccc(Cl)c2)=NN1c1ccccc1	inactive
C=CCn1c2ccccc2c2nnc(SCCCn3c(=O)[nH]c4ccccc43)nc21	39.8 µM (active)
O=C(Nc1cccc(Cl)c1)Nc1sccc1-c1nc2ccccc2s1	inactive
C=CCNc1nc2ccccc2nc1NS(=O)(=O)c1ccc(F)cc1	inactive
CCC(=O)c1cc2c(C)cc(=O)oc2c(C)c1OC(C)=O	inactive
CN(C(=S)NC(=O)C12CC3CC(CC(C3)C1)C2)c1ccc(O)cc1	inactive
N#CC(C#N)=c1ccc2c(c1)NC1(CCCCC1)N=2	12.6 µM (active)
c1ccc(N2CC3CCc4ccccc4C3=N2)cc1 (stereo unspecified)	inactive
COc1ccc(C2CC(c3ccc(C(F)(F)F)cc3)=NN2c2ccc(S(N)(=O)=O)cc2)cc1 (stereo unspecified)	inactive
CCCCn1nc(NC(=O)c2cccs2)c2cc3ccccc3nc21	inactive
COc1ccc(OC)c(NC(=O)c2nc3ccccc3s2)c1	inactive
COc1ccc(C2=NN(c3ccc(C(=O)O)cc3)C(c3ccc(OC)c(OC)c3)C2)cc1 (stereo unspecified)	inactive
COC(=O)C=C1CCC2C3CCC4=CC(=O)C(Br)CC4(C)C3C(=O)CC12C (stereo unspecified)	31.6 µM (active)
CCOc1cc(CNCCCN2CCOCC2)cc(Br)c1OCC(=O)Nc1cccc(C(F)(F)F)c1	20 µM (active)
Cc1ccccc1/C=C/c1cccc[n+]1C	inactive
O=C(Nc1nc2ccccc2s1)c1cc2c(s1)-c1ccccc1OC2	inactive
CCOC(=O)c1nnn(-c2ccc([N+](=O)[O-])cc2)c1C	inactive
O=C1NC(Cc2ccc(O)cc2)c2nc3cc(F)c(F)cc3c(=O)n2-c2cc3ccccc3cc21 (stereo unspecified)	35.5 µM (active)
CCN(CC)CCN(C(=O)CCS(=O)(=O)c1ccccc1)c1nc2c(C)cc(C)cc2s1	44.7 µM (active)
CCn1nc(NC(=O)C2CCCO2)c2cc3cccc(C)c3nc21 (stereo unspecified)	inactive

SMILES	Potency
CN1CCN(C2=CC3=CC(=C(C#N)C#N)CCC3CC2)CC1 (stereo unspecified)	inactive
O=[N+]([O-])c1cccc(Nc2c3ccccc3nc3ccccc23)c1	inactive
Cn1ccnc1C(=O)C1CCCN(Cc2c[nH]nc2-c2ccc(-c3ccccc3)cc2)C1 (stereo unspecified)	inactive
C=CCN=C(S)Nc1ccc(C)c(S(=O)(=O)N2CCCCC2)c1	inactive
COCCNC(=O)/C(C#N)=C1\N=C(NC(=O)c2ccco2)c2ccccc21	inactive
CC(NCC(O)COCCC12CC3CC(CC(C3)C1)C2)c1ccccc1 (stereo unspecified)	39.8 µM (active)
CCCCC[C@@H](C)N1C[C@H](COCc2ccccc2)Oc2cc(N3CCC[C@@H]3CO)ccc2S1(=O)=O	39.8 µM (active)
COC(=O)c1cc2nc(-c3ccc(C)cc3)cc(C(F)(F)F)n2n1	inactive
NC(=O)c1nc(-c2ccccc2)c(-c2ccccc2)nc1O	inactive
Nc1ccc2c3c(cccc13)C(=O)N(c1ccccc1)C2=O	inactive
C#CCOc1ccc(C2C(C#N)=C(N)Oc3cc(O)ccc32)cc1 (stereo unspecified)	inactive
O=C(/C=C/c1ccc([N+](=O)[O-])cc1)c1ccccc(=O)c1O	13.4 µM (active)
CC(=O)NNC(=O)c1sc(=S)n2c1[nH]c(=O)c1sccc12	inactive
CCOC(=O)c1c(C)oc2c1c(C(c1cccnc1)N1CCOCC1)c(O)c1ccccc12 (stereo unspecified)	39.8 µM (active)
COCCCn1c(N)c(-c2nc3ccccc3n2C)c2nc3ccccc3nc21	inactive
Cc1ccc(S(=O)(=O)N2CCN(C(=O)c3ccccn3)CC2)cc1	inactive
N#Cc1cc2c(=O)n3ccccc3nc2n(Cc2ccco2)/c1=N/C(=O)c1ccco1	inactive
CCCN(CCC)CCNC(=O)CCC(=O)Nc1ccc2nc(N3CCOCC3)cc(C)c2c1	inactive
CCC1S/C(=N/N=C/c2ccco2)N(Cc2ccccc2)C1=O (stereo unspecified)	inactive
CCN(CC)CCCNc1cc(C)c(C#N)c2nc3ccccc3n12	inactive
Oc1ccc(/C=C/c2ccc3ccccc3n2)cc1	inactive
CCN(CC)CCCC(C)n1c2nc(=O)[nH]c(=O)c-2nc2cc(Cl)ccc21 (stereo unspecified)	inactive
Cc1nnc(Sc2cc(NCCCO)c([N+](=O)[O-])c3nonc23)s1	21.2 µM (active)

SMILES	Potency
O=C(CCCSc1nc(O)c2ccccc2n1)c1ccccc1	inactive
CCN(CCCNC(=O)c1cc(Nc2ccccc2OC)nc2ccccc12)c1cccc(C)c1	inactive
Cn1c(=O)oc2cc(S(=O)(=O)N3CCCC3)ccc21	inactive
CO/N=C(\Cn1ncc(N2CCOCC2)c(Br)c1=O)c1ccc(Cl)cc1	inactive
CC1(C)Cc2nc(Cl)c(C(N)=O)cc2CO1	inactive
O=c1oc2ccccc2n1CCn1c2ccccc2c2nc3ccccc3nc21	44.7 µM (active)
c1ccc(-c2nc(N3CCCC3)nc3ccccc23)cc1	inactive
COC(=O)c1cccc(C(=O)NCc2nc(-c3cccc(NC(=O)c4ccoc4C)c3)oc2C)c1	31.6 µM (active)
Cc1ccc2nc(N3CC(C)OC(C)C3)nc(-c3ccccc3)c2c1 (stereo unspecified)	inactive
Cc1ccccc1C1N=C2Oc3ccccc3C=C2C(=O)N1 (stereo unspecified)	inactive
COc1ccc(-c2cc(C(F)(F)F)n3nc(-c4ccccc4)cc3n2)cc1OC	inactive
COc1cc(/C=C(\C#N)c2nc3cc(C)ccc3[nH]2)ccc1OC(C)C	inactive
COc1ccc(CCNC(=O)Cc2c(C)c3ccc(O)c(C)c3oc2=O)cc1OC	inactive
Cc1nn(-c2ccccc2)nc1C(=O)NNC(=O)c1cccc2ccccc12	inactive
CCC1Cc2c(nc(N)c3c(N)nc(N4CCCCC4)c(C#N)c23)O1 (stereo unspecified)	inactive
Cc1ccc(NC(=O)CSc2nc3nc(O)cc(O)c3s2)c(Br)c1	inactive
CC(CCCC(C)(C)O)NC(=O)c1ccc(OC2CCN(C(=O)C3CC3)CC2)cc1 (stereo unspecified)	inactive
O=C1c2ccccc2S(=O)(=O)c2cc(N3CCC4(CC3)OCCO4)ccc21	inactive
Cc1ccc(C(=O)Nc2nc3n(n2)C(c2ccc(F)cc2)C=C(c2ccccc2)N3)cc1 (stereo unspecified)	inactive
C=CCN1C(=O)/C(=C2\C(=O)Nc3ccccc32)S/C1=N/c1ccc(O)cc1	31.6 µM (active)
COc1ccc(NC(=O)c2cc3c(=O)n(C)c4ccccc4c3s2)cc1OC	inactive
CN(C)c1ccc(/C=N/NC(=O)c2ccccn2)cc1	inactive
CC(C)(C)C(=O)Nc1ccc(C(=O)Nc2cccc(Oc3ccc(C(=O)O)c(C(=O)O)c3)c2)cc1	inactive

SMILES	Potency
Cc1cc(=O)oc2c3c4c(cc12)OCCN4CCC3	inactive
COc1ccc(N2CCN(C(=O)c3ccc(Cn4c(=S)[nH]c5ccc(N6CCOCC6)cc5c4=O)cc3)CC2)cc1	inactive
Cc1nn(C)c(C)c1N1C(=O)c2cccc3c(N)ccc(c23)C1=O	inactive
CC(=O)N/N=C/c1cc(C(C)(C)C)cc(/C=N/NC(C)=O)c1O	inactive
O=c1c2nccnc2[nH]c(=S)n1Cc1ccccc1Cl	inactive
O=C(O)c1ccc(OS(=O)(=O)c2cccc(C(F)(F)F)c2)cc1	inactive
COc1cc2c3nnc(-c4ccccc4)c-3cn(Cc3ccc(F)cc3)c2cc1OC	inactive
NNC(=O)C1CC1(c1ccccc1)c1ccccc1 (stereo unspecified)	inactive
C=CC[C@@H](CC(=O)N(CCO)Cc1ccccc1)C(=O)N[C@H](COC(=O)[C@@H](CC=C)CC(=O)OC(C)(C)C)Cc1c[nH]c2ccccc12	35.5 µM (active)
COC(=O)Cc1cc(=O)oc2cc(O)ccc12	inactive
O=C(CN1C(=O)/C(=C/c2ccccc2F)Oc2ccccc21)N1CCN(c2ccccn2)CC1	inactive
C[C@H](CO)N1C[C@H](C)[C@@H](CN(C)S(=O)(=O)c2ccc(F)cc2)Oc2c(NC(=O)Nc3ccc(C(F)(F)F)cc3)cccc2C1=O	35.5 µM (active)
Cc1nccn1CCN(C)Cc1cn(Cc2ccccc2)nc1-c1ccc2c(c1)OCO2	inactive
O=[N+]([O-])c1ccc(/C=[N+](\[O-])[C@@H]2CCCC[C@@H]2/[N+]([O-])=C/c2ccc([N+](=O)[O-])o2)o1	42.3 µM (active)
Cc1ccc(-n2nc(C)c(NC(=O)CCl)c2C)cc1	39.8 µM (active)
CNC(=O)c1ccc(-c2sc3nc(N4CCOCC4)c4c(c3c2N)CCCC4)o1	inactive
O=C(CCn1nnc2ccccc21)N/N=C\Cc1ccccc1	inactive
Cc1c(NC(=O)COC(=O)/C=C/c2cccc(F)c2)c(=O)n(-c2ccccc2)n1C	inactive
CC(C)c1ccc2c(c1)CCC1C(C)(CN)CCCC21C (stereo unspecified)	39.8 µM (active)
COc1ccc(-n2nc3c(N4CCCC(C(=O)NCCc5ccccc5C)C4)nnc(C)c3c2C)cc1 (stereo unspecified)	20 µM (active)
Cc1ccc(NS(=O)(=O)c2ccc(C(=O)N3CCN(c4ncccn4)CC3)cc2)cc1	inactive
CC(C)(C)OC(=O)N1CCCN(C(=O)Nc2cccc(Cl)c2)CC1	inactive
O=C1/C(=C\c2cc([N+](=O)[O-])ccc2O)SC(=S)N1Cc1ccc(Cl)cc1	35.5 µM (active)

SMILES	Potency
Cc1ccc(-c2nc3ccc(C)cn3c2Cc2cccc(F)c2)cc1	35.5 µM (active)
COc1ccc(CN(C)C(C)C(=O)N(C)CC(=O)Nc2ccc(C)cc2)cc1F (stereo unspecified)	inactive
CCC/C=C/c1ccc(CN2C(C(C)C)C(=O)N(Cc3cn(CCC4OCCO4)nn3)CCS2(=O)=O)cc1 (stereo unspecified)	35.5 µM (active)
Cc1ccccc1N(C(=O)c1snc(C(N)=O)c1N)C(C(=O)NCC1CCCO1)c1ccc(F)cc1 (stereo unspecified)	inactive
Cn1c2ccccc2c2nnc(N/N=C/c3ccc(O)cc3)nc21	inactive
COc1cc(C(=O)NNC(=O)c2ccccc2OCc2c(C)noc2C)cc(OC)c1OC	inactive
Cc1ccccc1N(CC(=O)NC(C)(C)C)C(=O)CCC(=O)Nc1nccs1	inactive
O=C(NCC1Cc2cccc(-c3cccnc3)c2O1)c1ccc2cc[nH]c2c1 (stereo unspecified)	inactive
COc1ccc(CCNc2ccc(C(CC(N)=O)NC(=O)c3ccc(Br)cc3)cc2[N+](=O)[O-])cc1 (stereo unspecified)	31.6 µM (active)
Cc1ccc2nc(-c3ccc(NS(=O)(=O)c4c(C)n(C)c(=O)n(C)c4=O)cc3)sc2c1	inactive
COC(=O)c1sc2ccccc2c1NC(=O)c1ccc(S(=O)(=O)N2CCCC(C)C2)cc1 (stereo unspecified)	inactive
COc1cccc2[nH]c(C(=O)NCCCN3CCCC3=O)cc12	inactive
COc1ccc(OC)c(S(=O)(=O)Nc2ccc3c(c2)OCCO3)c1	inactive
CC1=CC2=NC(=O)/C(=C\c3cc(C)n(-c4ccccc4)c3C)C(=N)N2O1	inactive
CCCCCCc1cc2cc(S(=O)(=O)c3ccc(F)cc3)c(=O)oc2cc1O	inactive
O=S(=O)(Nc1cccc(-c2nc3cccnc3s2)c1)c1ccc2c(c1)OCCO2	inactive
COc1ccc2c(C#N)c3ccccn3c2c1	inactive
CCC(C(=O)Nc1cc(OC)cc(OC)c1)n1nc(-c2ccc(C)c(C)c2)ccc1=O (stereo unspecified)	25.1 µM (active)
Cc1nn2c(NCCN(C)C)c3c(nc2c1-c1ccccc1)CCCC3	35.5 µM (active)
